# Data from PubChem BioAssay AID743383 (National Center for Advancing Translational Sciences (NCATS), 2014).
# Calls of active or inactive are those of the source. The call rests on the fitted dose curve.
# Biological target: Phosphatidylinositol 5-phosphate 4-kinase type-2 alpha (Homo sapiens) (UniProt P48426)
# Assay: qHTS for Inhibitors of PI5P4K: PI5P4K-alpha 32P-ATP TLC Secondary Assay for Probe SAR
# Conditions: recombinant PI5P4K-alpha, 32P-ATP TLC PI(4,5)P2 formation
# From the text: In addition to finding PI5P, we discovered the type II phosphatidylinositol 5-phosphate 4-kinase (PI5P4K) family (alpha, beta, gamma isoforms) that catalyze the conversion of PI5P to PI(4,5)P2. Alternatively, PI(4,5)P2 can also be synthesized through phosphatidylinositol-4-phosphate (PI4P) by the type I phosphatidylinositol 4-phosphate 5-kinases (PI4P5K). These PI5P4K enzymes therefore represent one way by which cells can regulate endogenous PI5P levels and play important roles in insulin signaling and in stress responses. […] A qHTS PI5P4K-alpha ADP-Glo assay was developed to identify specific modulators of human PI5P4K, phosphatidylinositol-5-phosphate 4-kinase (Type II PIPK). To confirm that the active compounds and their analogs were true and selective inhibitors, a secondary Thin-layer Chromatography (TLC) assay against recombinant PI5P4K-alpha, PI4P5K-alpha or PI5P4K-beta that utilize a radioactively labeled ATP were developed. The data herein are the result of the PI5P4Kalpha TLC assay. […]
# The kinase reaction was carried out in a total of 50 microL of kinase buffer (50 mM HEPES pH 7.4 and 10 mM MgCl2) containing 20 microM of the lipids that were suspended by sonication. […] The radiolabeled product, PI(4,5)P2, was quantified with a phosphorimager (Molecular Dynamics, STORM840, GE Healthcare, Waukesha, WI, USA).
# Chain of Phosphatidylinositol 5-phosphate 4-kinase type-2 alpha (Homo sapiens) (P48426 whole entry, looked up): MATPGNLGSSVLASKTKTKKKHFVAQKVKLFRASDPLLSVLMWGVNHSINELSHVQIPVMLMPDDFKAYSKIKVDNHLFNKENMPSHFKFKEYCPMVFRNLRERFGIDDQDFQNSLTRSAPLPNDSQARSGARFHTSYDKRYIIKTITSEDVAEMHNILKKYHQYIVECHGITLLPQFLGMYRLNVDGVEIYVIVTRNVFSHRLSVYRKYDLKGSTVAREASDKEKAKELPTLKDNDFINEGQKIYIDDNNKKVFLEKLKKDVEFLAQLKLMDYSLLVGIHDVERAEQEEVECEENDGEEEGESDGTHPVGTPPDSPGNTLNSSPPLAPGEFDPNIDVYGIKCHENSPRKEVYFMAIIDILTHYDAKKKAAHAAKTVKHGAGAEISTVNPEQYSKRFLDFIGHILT
row,Structure (SMILES),Potency
1,O=C1Nc2ccc(C(=O)c3ccco3)cc2/C1=C/c1cc(Cl)c(O)c(Cl)c1,18 nM (active)
